# PubChem BioAssay (NCI)
# Compounds without any hit were thinned out: in the full panel of roughly 83,000, 20% have a hit.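 Method: cells in 96-well plates; compound added at one concentration; 48 h incubation; percent growth measured; values under 10 scored active.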 Values without a mark were called inactive. Calls of active or inactive are those of the source.
# Tests used:
# Assay in all cases: NCI-60 one-dose screen, 48 h (100 = growth as untreated, 0 = no growth, -100 = all killed)
# Conditions in all cases: 10 µM unless noted
# HT29 colon = test system: HT29 colon
# SNB-75 CNS = test system: SNB-75 CNS
# SNB-19 CNS = test system: SNB-19 CNS
# PC-3 prostate = test system: PC-3 prostate
# SK-MEL-5 melanoma = test system: SK-MEL-5 melanoma
# UACC-62 melanoma = test system: UACC-62 melanoma
# LOX IMVI melanoma = test system: LOX IMVI melanoma
# SK-MEL-28 melanoma = test system: SK-MEL-28 melanoma
# SK-MEL-2 melanoma = test system: SK-MEL-2 melanoma
# U251 CNS = test system: U251 CNS
SMILES,growth (HT29 colon),growth (SNB-75 CNS),growth (SNB-19 CNS),growth (PC-3 prostate),growth (SK-MEL-5 melanoma),growth (UACC-62 melanoma),growth (LOX IMVI melanoma),growth (SK-MEL-28 melanoma),growth (SK-MEL-2 melanoma),growth (U251 CNS)
Cc1nn(-c2ccccc2)c2nc3c(nc12)C(=O)CCC3,99%,98.2%,104%,90%,88.3%,86.3%,90.3%,114%,90%,
COc1ccc(Cn2c(NCCCN(C)C)nc(=O)n(Cc3ccc(F)cc3)c2=O)cc1,95.9%,81.4%,104%,80.3%,97.8%,97%,,100%,,
COc1ccc(-c2csc(NC(=O)c3cc(OC)c(OC)c(OC)c3)n2)cc1,110%,102%,94%,90.9%,98.5%,89%,,101%,,
CC(C)C/C(=N\NC(=O)c1ccncc1)c1cc(Cl)ccc1O,31.1%,44.7%,31.3%,22.4%,0.654% (active),6.43% (active),3.98% (active),40.5%,7.55% (active),
COC(=O)[C@]1(C(C)C)N[C@H](c2cn(-c3ccccc3)nc2-c2ccccc2)[C@@H]2C(=O)N(c3ccc(Cl)cc3)C(=O)[C@@H]21,98.1%,86.1%,99.1%,89.9%,101%,101%,92.1%,114%,86.9%,
C[C@]12CC[C@@H]3c4ccc(O)c([N+](=O)[O-])c4CC[C@H]3[C@@H]1CC[C@@H]2NS(=O)(=O)c1ccc(C(F)(F)F)cc1,48%,40.5%,48.7%,24.2%,20.4%,36.1%,,,,
CC(C)COCC(CN(Cc1ccccc1)c1ccccc1)N1CCCC1 (stereo not given),-24.5% (active),72.5%,79.1%,41.9%,51.4%,81.1%,47.5%,84.9%,77.2%,
CCN1C[C@@H](C)n2c(c(O)c3c(=O)n(Cc4ccc(F)c(Cl)c4)nc(C(=O)NC)c32)C1=O,106%,20.2%,12%,69.4%,15.1%,,,28.9%,,
Nc1ncc(-c2cnn(C3CCNCC3)c2)cc1-c1nc2cc(Cl)ccc2o1,-100% (active),-97.9% (active),-91.1% (active),,,-100% (active),-96.9% (active),-100% (active),-90.8% (active),
CC(=O)NCCSC(=O)C(=O)SCCNC(C)=O,120%,93%,104%,109%,,99.4%,104%,118%,19%,
O=C(O)c1ccc(NC(=O)c2cccc(Nc3ccnc(C(F)(F)F)c3)c2)cc1,106%,105%,106%,105%,,108%,,110%,,
Nc1ccc(C2=NN(c3ccccc3)C(c3ccc(Cl)cc3)C2)cc1 (stereo not given),19.5%,72.8%,78.1%,80.9%,,89.5%,,,,
O=C1/C(=C/c2ccc3cccc(Cl)c3n2)SC(=S)N1CCc1ccc(O)cc1,107%,50.7%,97.5%,,,68.4%,80.7%,108%,101%,
Cc1cc(C)n(C(=O)c2nn(-c3ccc(Cl)cc3)cc2O)n1,97.7%,29.8%,26.3%,,79.3%,52.9%,41.4%,71.7%,88.3%,
O=C1C(=O)c2ccc(Br)cc2-c2cc(Br)ccc21,105%,84.2%,,83.7%,63.3%,92.4%,-24.6% (active),76.7%,87.7%,-31.8% (active)
COc1ccc(Nc2nccc(N3CCN(c4c5ccc(Cl)cc5nc5ccc(OC)cc45)CC3)n2)cc1,44.6%,67.5%,92.2%,57.9%,,76.4%,,105%,,
N#Cc1cccc(/C=C(/C(=O)c2ccccc2)c2ccccc2)c1,70.1%,69.4%,83%,66.5%,49.3%,,14.1%,100%,34.5%,
COC(=O)[C@]12CC[C@@H](C)[C@H](C)[C@@H]1C1=CC[C@@H]3[C@@]4(C)C[C@@H](OC(=O)c5ccco5)[C@H](O)[C@@](C)(CO)[C@@H]4[C@H](O)C[C@@]3(C)[C@]1(C)CC2,-92.8% (active),-84.4% (active),-71% (active),-100% (active),,,-99.4% (active),-84.6% (active),-77.7% (active),
COc1ccc2nc3cc(Cl)ccc3c(N3CCN(c4ccnc(Nc5ccc(F)cc5)n4)CC3)c2c1,83.3%,69.1%,82.4%,67.3%,,77.4%,,104%,,
CCCCCCCCCCCCNc1ncnc2[nH]ncc12,97.9%,105%,,69.7%,36.1%,57.1%,44.6%,100%,85.9%,87.7%
Oc1[nH]c2ccc(Cl)cc2c1/C=c1/ccc2c(c1)N=C(c1ccc(C(F)(F)F)cc1)N=2,42.2%,15.8%,77%,,63.4%,61.6%,34.2%,45.8%,63.3%,
O=C(Nc1ccc(Cl)cc1Cl)Nc1ccc(-c2cccnc2)cc1N1CCC(CO)CC1,28%,39.4%,,16.6%,27.4%,26%,37.7%,46.6%,34.9%,29.8%
CCC1=C(c2ccc(OC)cc2)C(C)(C)Oc2cc(O)c(CN3CCCC3)cc21,66.6%,75%,,70.5%,67%,90.1%,59.3%,101%,86.3%,82.5%
COc1ccc2c(c1)C(=O)c1c-2c(OCCCN(C)C)nc2cc(Br)ccc12,-19.7% (active),79.2%,,63.8%,87.4%,86.4%,20.7%,-48.6% (active),97.7%,-75.7% (active)
c1ccc(N2CCN(c3nncc4ccccc34)CC2)nc1,98.2%,105%,,101%,97.5%,99.6%,97.5%,108%,103%,96.9%
Cc1ccc(NC(=O)Nc2ccc(-c3cccnc3)cc2N2CCC(CO)CC2)cc1,5.68% (active),15.3%,,51.8%,-46.1% (active),4.73% (active),33.3%,9.36% (active),33.7%,11.3%
COc1ncc(-c2ccc3nccc(C#CCN4CCN(S(C)(=O)=O)CC4)c3c2)cc1NS(=O)(=O)c1ccc(F)cc1F,10.3%,-11.4% (active),,0.156% (active),-92.3% (active),-54.9% (active),-11.4% (active),3.79% (active),0.951% (active),6.79% (active)
CC(CCC(=O)O)(NC(=O)c1ccc([N+](=O)[O-])cc1)C(=O)O (stereo not given),109%,91.6%,,98.4%,101%,109%,97.1%,107%,108%,104%
O=C1NCN(CCO)CN1,99.8%,100%,100%,,106%,92.8%,103%,,108%,
O=c1[nH]c(Cl)nc2c1cnn2-c1ccccc1,64.4%,82.9%,,76.6%,96.5%,67.6%,71.7%,70.7%,103%,100%
